# Measured values as given in PubChem BioAssay AID1259251 (The Scripps Research Institute Molecular Screening Center, 2017).
# Hit rate of the full screen: of about 30,000 compounds, about 580 (1.9%) were called active. This is one part of a sample in which actives are shown more often than they occur. No stated cut-off is given here; in the data, active means inhibition above about 43%; inactive means the rest.
# Biological target: Serine/threonine-protein kinase ULK1 (Homo sapiens) (UniProt O75385)
# Sequence (O75385 whole entry, looked up): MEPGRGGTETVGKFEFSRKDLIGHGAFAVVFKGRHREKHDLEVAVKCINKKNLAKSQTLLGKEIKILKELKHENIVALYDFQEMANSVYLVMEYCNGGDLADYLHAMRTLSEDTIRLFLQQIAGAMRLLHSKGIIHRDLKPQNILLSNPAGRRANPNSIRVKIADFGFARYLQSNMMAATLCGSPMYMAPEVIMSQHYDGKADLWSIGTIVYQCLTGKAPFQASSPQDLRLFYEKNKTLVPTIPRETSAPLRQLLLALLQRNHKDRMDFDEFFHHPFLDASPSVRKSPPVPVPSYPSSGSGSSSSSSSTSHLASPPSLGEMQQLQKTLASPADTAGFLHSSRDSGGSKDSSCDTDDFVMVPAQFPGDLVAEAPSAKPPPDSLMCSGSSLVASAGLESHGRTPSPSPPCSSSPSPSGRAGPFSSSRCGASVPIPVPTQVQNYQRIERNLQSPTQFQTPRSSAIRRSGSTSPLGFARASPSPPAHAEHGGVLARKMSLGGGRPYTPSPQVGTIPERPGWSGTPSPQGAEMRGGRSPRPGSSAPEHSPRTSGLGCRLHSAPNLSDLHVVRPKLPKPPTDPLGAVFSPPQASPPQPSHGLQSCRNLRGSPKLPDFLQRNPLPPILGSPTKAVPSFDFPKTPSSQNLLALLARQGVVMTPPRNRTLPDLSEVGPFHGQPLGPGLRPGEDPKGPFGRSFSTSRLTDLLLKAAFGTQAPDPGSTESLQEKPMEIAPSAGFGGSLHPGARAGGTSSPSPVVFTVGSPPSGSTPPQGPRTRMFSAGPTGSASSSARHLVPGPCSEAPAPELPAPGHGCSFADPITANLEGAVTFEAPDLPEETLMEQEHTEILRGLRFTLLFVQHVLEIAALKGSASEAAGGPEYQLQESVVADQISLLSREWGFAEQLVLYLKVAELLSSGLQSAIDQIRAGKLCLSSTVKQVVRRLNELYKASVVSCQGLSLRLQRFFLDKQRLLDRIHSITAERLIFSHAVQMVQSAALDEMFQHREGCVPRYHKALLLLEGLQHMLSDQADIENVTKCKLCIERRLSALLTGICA
# Assay: inhibition of human autophagy kinase ULK1 – biochemical, AlphaScreen, primary screen (AID 1259251);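 further: 0% = median of compound wells and 100% = no enzyme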
# Conditions: AlphaScreen Atg13 phosphorylation by ULK1, luminescence; at 5.96 µM; active compounds read high
row,SMILES,inhibition
1,CC(=O)Nc1ccc2cnn(-c3cccc(C(=O)NCCN4CCOCC4)c3)c2c1,-2.64% (inactive)
2,CC(=O)c1cccc(-c2nc3ncnc(NCc4nc5ccccc5[nH]4)c3[nH]2)c1,-5.39% (inactive)
3,O=C(Nc1ccccc1)c1ccc2nc(NCCN3CCOCC3)sc2c1,2.47% (inactive)
4,CCN(CC)C(=O)C1CCCN(c2nc3ccc(C(=O)Nc4ccc(NC(C)=O)cc4)cc3s2)C1 (centres undefined),-20.8% (inactive)
5,c1ccc(Nc2nccc(Nc3ccc(N4CCOCC4)cc3)n2)cc1,4.53% (inactive)
6,O=C(NCc1nc2ccccc2[nH]1)c1cccc(-c2cccs2)c1,1.37% (inactive)
7,COc1cccc(CN(CCN(C)C)C(=O)c2c3ccc(-c4cn[nH]c4)cc3nn2CC2CC2)c1,-4.47% (inactive)
8,Cc1nc(C)n(-c2ccc(Nc3cc(-n4ccnn4)ccn3)cc2)n1,-1.71% (inactive)
9,Cc1c[nH]c2ncnc(-c3ccc4c(C(=O)Nc5cccc(C(=O)NC(C)C)c5)n(CC5CC5)nc4c3)c12,50.2% (active)
10,c1ccc(CN2CCC(Nc3ccnc(NC4CCN(Cc5ccccc5)CC4)n3)CC2)cc1,-6.32% (inactive)
11,Fc1cnc(Nc2ccc(N3CCNCC3)cc2)cc1-n1cnc(Nc2ccccc2)n1,90.4% (active)
12,COC(=O)c1ccc(C2Nc3c(C(=O)OC)cccc3C3C=CCC32)cc1 (centres undefined),7.56% (inactive)
13,CCN(C(=O)c1ccc(Br)cc1)c1ccccc1,2.64% (inactive)
14,FC(F)(F)c1ccc(Cn2cnc3c(Nc4ccc5c(c4)OCO5)nc(N4CCC(N5CCOCC5)CC4)nc32)cc1,10% (inactive)
15,COc1cc(NC(=O)c2cnc(Nc3ccc(C(F)(F)F)cc3)s2)cc(OC)c1OC,-10.3% (inactive)
16,c1coc(-c2ccc3cnc(Nc4ccc(-n5cnc(N6CCOCC6)n5)cc4)nc3c2)n1,3.23% (inactive)
17,O=C(NCCCN1CCCC1=O)c1cccc(Cl)n1,10.3% (inactive)
18,COc1cc(Nc2ccc(N3CCC(C(=O)NCc4nc5ccccc5[nH]4)CC3)nn2)cc(OC)c1OC,7.51% (inactive)
19,Cn1nnnc1-c1ccc(Nc2nccc(-c3ccc(N4CCC(O)CC4)c(C#N)c3)n2)cc1,64.2% (active)
20,CNC(=O)c1cc(F)ccc1Nc1cc(Nc2ccc(NC(C)=O)cn2)ncc1C(F)(F)F,89% (active)
21,CC(=O)NNC(=O)C(C)Oc1ccc(Cl)cc1Cl (centres undefined),3.12% (inactive)
22,c1ccc(CN2CCC(Nc3nc(NCc4ccc5c(c4)OCO5)nc4c3ncn4C3CCCCC3)CC2)cc1,1.3% (inactive)
23,Cn1c(Nc2nc(NC3CC3)c3ncn(C4CCCCC4)c3n2)nc2ccccc21,36.9% (inactive)
24,O=C(NC1CC1)c1cccc(Nc2cccnc2)n1,-1.02% (inactive)
25,O=C(NCc1cccc(Cl)c1)Nc1ccc(-c2cn[nH]c2)cc1,16% (inactive)
26,Oc1ccc(CCNc2nc(Nc3ccncn3)nc3c2ncn3C2CCCCC2)cc1,14.6% (inactive)
27,COc1ccc(CCNc2nc(-c3ccc(N4CCOCC4)nc3)ncc2C)cc1,-5.93% (inactive)

row,SMILES,inhibition
1,CCNc1ncc(C)c(NCCc2ccc(OC)cc2)n1,-7.79% (inactive)
2,CC(C)(C)c1nc(-c2cccc(NS(=O)(=O)c3c(F)cccc3F)c2F)c(-c2ccnc(N)n2)s1,66.2% (active)
3,COc1cc(N2CCOCC2)ccc1Nc1cc(Nc2ccccc2C(N)=O)ccn1,7.87% (inactive)
4,O=C(NCc1cccnc1)c1ccnc(NCc2cccnc2)c1,8.32% (inactive)
5,COc1ccc(-c2nc(NCCN3CCOCC3)c3ncn(-c4ccccc4)c3n2)cn1,-16.5% (inactive)
6,O=C(CNS(=O)(=O)c1ccc(Cl)cc1)OCC(=O)c1ccccc1,14.9% (inactive)
7,CC(C)n1c(-c2ccc(C(N)=O)cc2)nc2c(NCCN3CCOCC3)ncnc21,-4.64% (inactive)
8,c1ccc(CN2CCC(Nc3nc(NCCN4CCOCC4)c4ncn(C5CCCCC5)c4n3)CC2)cc1,7.74% (inactive)
9,c1cncc(Nc2nccc(Nc3ccc(N4CCOCC4)cc3)n2)c1,10% (inactive)
10,O=C(Nc1ccc2[nH]ncc2c1)C1CCN(C(=O)[C@@H](O)c2ccccc2Cl)CC1,2.37% (inactive)
11,CC(C)n1c(-c2csc3ccccc23)nc2c(NCc3ccccc3)ncnc21,0% (inactive)
12,O=C(NCc1nc2ccccc2[nH]1)c1cccc(Nc2ncccn2)n1,10.3% (inactive)
13,CN(C)c1cccc(Nc2nccc(NCc3ccccc3)n2)c1,1.8% (inactive)
14,CCCN1CCc2c(sc(N)c2C(=O)OC)C1,7.44% (inactive)
15,COc1cc(Nc2nc(NCc3cccc(C(F)(F)F)c3)c3ncn(C4CCCCC4)c3n2)cc(OC)c1OC,-5.25% (inactive)
16,CC(C)N(CCNc1ccnc(Nc2ncccn2)n1)C(C)C,-7.14% (inactive)
17,COc1cccc(CNC(=O)Nc2ccc(-c3cn[nH]c3)cc2OC2CCNC2)c1 (centres undefined),55.8% (active)
18,FC(F)(F)c1cccc(CNc2nc(Nc3ccc(N4CCOCC4)cc3)nc3c2ncn3-c2ccsc2)c1,-6.13% (inactive)
19,CCOc1ccccc1C1/C(=C(\O)c2ccc(OC)cc2C)C(=O)C(=O)N1CCN(C)C (centres undefined),-3.39% (inactive)
20,O=C1CCCN1CCCNc1nc(Nc2ccc3ncccc3c2)nc2nc[nH]c12,67.6% (active)
21,CC(C)NC(=O)c1cccc(NC(=O)Nc2ccc(-c3ccnc(N)n3)cc2)c1,1.02% (inactive)
22,CC(C)NC(=O)c1cccc(Nc2nccc(-c3ccc4nc(C5CC5)nc(N5CCCC5)c4c3)n2)c1,-33.9% (inactive)
23,Cc1ccc(C)c(NS(=O)(=O)c2ccc3c(c2)OCCCO3)c1,0.58% (inactive)
24,C[C@@H](CN)Oc1ncccc1C(=O)Nc1ccc2[nH]ncc2c1,0.92% (inactive)
25,CCN(CC)C(=O)C1CCCN(c2cc(Nc3ccccc3)nc(N)n2)C1 (centres undefined),13.1% (inactive)
26,O=C(NC1CCN(Cc2ccccc2)CC1)c1ccc(-c2ccccc2)s1,-15.1% (inactive)
27,Cn1c(Nc2nc3ccc(C(=O)NCCO)cc3s2)nc2ccccc21,20.6% (inactive)
